One assay deals with BEST2. In words: pooled miR-30 sensor sort-seq; sequence = guide strand. As to conditions: shRNA.
As to TAGCGCATGAGTGTGCGCCGGT, the sensor-assay potency score (higher = more potent) is -0.558.

Take TTCAGGTTTTCAAACTTCTTGC: the sensor-assay potency score (higher = more potent) is -0.208.

Sequence TAGTGAAAGAGCATTCCACATT had a sensor-assay potency score (higher = more potent) of -0.946.

For the next assay, the target named is BIRC8. Described as above. As to conditions: shRNA.
As to TTTACAAAGCTTCTCCTCTTGC, the sensor-assay potency score (higher = more potent) is -0.189.

For TTGCTTGAAATCAATAACCGCG, the sensor-assay potency score (higher = more potent) is 0.0701.

In the case of TTTCTGTAGTGTCTTTCTGAGC, the sensor-assay potency score (higher = more potent) is -1.49.

As to TAGATCTGCAACAAGAACCTCA, the sensor-assay potency score (higher = more potent) was found to be 0.199.

TTGTTAACGGAGTACATCCATG returned a sensor-assay potency score (higher = more potent) of -1.22.

In the case of TTTCTTGGTAGTTTGTACCAGA, the sensor-assay potency score (higher = more potent) was -0.312.

TTGAAATCAATAACCGCGCTGC registered a sensor-assay potency score (higher = more potent) of 1.02.

As for TTCTTTTAGTTAGTGATGGTGT, the sensor-assay potency score (higher = more potent) turned out to be 0.0164.

Sequence TCGTATAGCTTCTTGTAGCATA came in with a sensor-assay potency score (higher = more potent) of -0.43.

Sequence TGCAACAAGAACCTCAAGCGTT had a sensor-assay potency score (higher = more potent) of -0.815.

Sequence TAGTTTGTACCAGAGCTCCCTC returned a sensor-assay potency score (higher = more potent) of -0.717.

Consider TCTTCTAGCAGATATTTGCAAC, for which the sensor-assay potency score (higher = more potent) was -1.19.

Values taken from the OligoGym collection.
Further: reference of the scale not given here.
